For 64 molecules, inhibition results are on record in PubChem BioAssay AID1376 (SRMLSC, 2008).

Out of some 220,000 compounds screened, about 530 (0.24%) were called active. The entries come from a sample that favours actives as a whole. Results with a measured potency or affinity are listed apart. Unmarked numbers belong to inactive results. Cut-off read from the data, not from the text of the source: active = inhibition above about 13%; inconclusive = no clear call, values can overlap the other calls; inactive = below that.

The target of the assay is Bifunctional protein GlmU (Mycobacterium tuberculosis (strain ATCC 25618 / H37Rv)) (UniProt P9WMN3). The assay is described as follows: inhibition of mycobacterial GlmU enzyme – biochemical, glucosamine-1-phosphate acetyltransferase (AID 1376).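 Note: 0% = complete reaction with vehicle and 100% = reaction without substrate.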 Particulars: M. tuberculosis GlmU acetyltransferase enzyme assay; stronger effect = higher value;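 tested at 30 µM in the primary screen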.
Sequence of Bifunctional protein GlmU (Mycobacterium tuberculosis (strain ATCC 25618 / H37Rv)) (P9WMN3 whole entry, looked up): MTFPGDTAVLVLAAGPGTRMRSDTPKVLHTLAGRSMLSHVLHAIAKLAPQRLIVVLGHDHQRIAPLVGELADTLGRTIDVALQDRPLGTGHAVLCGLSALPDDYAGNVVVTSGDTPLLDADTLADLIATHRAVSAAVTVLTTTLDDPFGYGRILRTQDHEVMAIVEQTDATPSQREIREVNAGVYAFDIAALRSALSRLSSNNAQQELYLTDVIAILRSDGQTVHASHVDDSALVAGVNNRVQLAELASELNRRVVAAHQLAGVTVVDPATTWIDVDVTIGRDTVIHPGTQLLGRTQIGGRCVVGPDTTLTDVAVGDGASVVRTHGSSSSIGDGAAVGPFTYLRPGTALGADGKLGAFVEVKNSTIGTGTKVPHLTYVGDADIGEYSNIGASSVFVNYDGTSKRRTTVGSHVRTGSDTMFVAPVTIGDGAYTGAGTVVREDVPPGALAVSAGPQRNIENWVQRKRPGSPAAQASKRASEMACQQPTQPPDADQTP
Regarding `Cc1ccc2nsnc2c1S(=O)(=O)N1CCN(CCc2ccccc2)CC1`, the inhibition is -1.69%.
The value for `O=S1(=O)c2ccccc2N=NN1Cc1cc(Cl)cc(Cl)c1` was 3.2%; that for `Cc1c(N=C2C=C(Br)C(=O)C(Br)=C2)c(=O)n(-c2ccccc2)n1C` was 14.5% (active); that for `CSc1cccc(NC(=O)CN(Cc2ccc(Cl)cc2)S(C)(=O)=O)c1` was -1.38%.
For the molecule `CCOC(=O)N1CCN(c2c(NCc3ccc(N(C)C)cc3)c(=O)c2=O)CC1`, the inhibition is -1.67%.
The value for `CCOC(=O)c1cnc(-n2nc(C)cc2C)nc1Oc1ccc(C#N)cc1` was 13.1% (active).
As to `CCCCC(=O)Nc1nc(C)c(C(C)=O)s1`, the inhibition is -1.28%.
`O=C1N/C(=C/c2cccn2-c2ccc(F)cc2)C(=O)N1Cc1ccccc1`: the inhibition is -0.61%.
For `COCCNc1nc(SCc2ccccc2)nc2sc3c(c12)CCC3`, the inhibition was -0.26%.
With `COc1ccc(C(=O)N2CCCC(c3nc(-c4cccs4)no3)C2)cc1OC` (centres undefined) the figure was 13.1% (active); with `CCOc1ccc(/C=C(/NC(=O)c2ccc(Cl)cc2)C(=O)O)cc1OCC`, -0.87%.
With `Cn1nc(C(F)(F)F)c2cc(C(=O)O)sc21` the figure was 0.57%; with `CN1CCN(CC(=O)Nc2sc3c(c2C#N)CCC(C(C)(C)C)C3)CC1` (centres undefined), 2.19%; with `COc1cccc(NC(=O)CN(C)C(C)C(=O)Nc2cc([N+](=O)[O-])ccc2Cl)c1` (centres undefined), -8.73%.
The value for `Cc1cc2nccc(-c3ccco3)n2n1` was 13.6% (active); that for `Cc1ccc(/C=N/NC(=O)C(C)Oc2ccccc2[N+](=O)[O-])s1` (centres undefined) was -0.21%.
`CCn1c(C)nc2cc(C(=O)N/N=C/c3ccc(O)c(O)c3O)ccc21`: the inhibition is 12.9% (active).
For `CCOC(=O)CNC(=O)CSc1nc(N)cc(N)n1`, the inhibition was 1.79%.
For the molecule `Cc1cccc(CSc2nnc(-c3ccccn3)n2N)c1`, the inhibition is 1.5%.
With `O=C1NC(=O)N(c2ccccc2)C(=O)/C1=C/c1ccc(Sc2ccccc2)o1`, the inhibition is 19.6%.
Take `Cc1ccc(C(=O)O)cc1-c1ccc(/C=C2\SC(=O)N(CC(=O)Nc3ccccc3)C2=O)o1`: the inhibition was 6.53%.
With `CCOP(=O)(C1=C(O)C(=O)C(C(C)(C)C)=CC1=O)c1ccccc1` (centres undefined) the figure was 19.3% (active); with `O=[N+]([O-])c1cc(/C=N\Nc2nc(-c3ccccc3)cs2)ccc1O`, 7.14%.
With `CCC(OC(=O)CC1Sc2ccccc2NC1=O)C(=O)NCC1CCCO1` (centres undefined) the figure was -4.76%; with `CCN(CC)S(=O)(=O)c1ccc(OC)c(NC(=O)c2ccc([N+](=O)[O-])cc2)c1`, -2.82%.
Take `O=C(O)c1ccc(C(=O)O)c(C(=O)c2ccccc2)c1`: the inhibition was 1.74%.
The value for `CCc1c(O)nc(SCC(=O)NCc2ccco2)[nH]c1=O` was -0.2%.
With `Nc1ncnc(Nc2ccc(S(N)(=O)=O)cc2)n1` the figure was -0.83%; with `Cc1ccc(C)n1-c1cccc(C(=O)O)c1`, 23.5% (active).
The value for `CC(C)(C)c1ccc(Oc2ccc(NC(=O)c3cccs3)cn2)cc1` was -0.97%.
Regarding `COc1cc(/C=C(\C#N)c2nc3ccccc3[nH]2)cc(OC)c1O`, the inhibition is 4.95%.
With `Cc1cccc(C)c1N1CCN(C(=O)N2CCOCC2)CC1` the figure was 1.63%; with `O=C1CCN(S(=O)(=O)c2ccccc2)CCN1CCOCc1ccc(F)cc1`, -0.16%; with `Cc1ccc(-n2c(-c3ccccc3)cc(/C=N/NC(=O)CC#N)c2-c2ccccc2)cc1`, -1.01%.
Take `CC(NCC(O)COCc1ccc(Cl)cc1)c1ccccc1` (centres undefined): the inhibition is -4.31%.
The value for `CC1CCCCN1CCNC(=O)CN1C(=O)COc2ccccc21` (centres undefined) was -1.43%; that for `COc1ccc(-c2ccc(-c3noc(-c4ccco4)n3)c(OC)n2)cc1` was 1.18%.
With `O=C(CSc1ccc(-c2ccccn2)nn1)NC1CCCCC1` the figure was -1.08%; with `CCc1cccc(CC)c1NC(=O)COC(=O)c1ccccc1-c1nc2ccccc2s1`, -1.43%; with `C=CCOc1c(CNc2cccc(C(=O)O)c2)cccc1OC`, -2.58%.
For `Cc1ccc(C2C3=C(Nc4[nH]n(-c5ccccc5)c(=O)c42)c2ccccc2C3=O)cc1` (centres undefined), the inhibition is 8.68%.
The value for `Cc1cc(C)cc(C(=O)N2CCN=C2c2ccccc2)c1` was 13.7% (active).
Consider `O=C(O[C@@H]1OC2COC(=O)c3cc(O)c(O)c(O)c3-c3c(cc(O)c(O)c3O)C(=O)O[C@@H]([C@H]1O)[C@@H]2O)c1cc(O)c(O)c(O)c1`, for which the inhibition is 30.4%.
With `Cc1ccc(NC(=O)NCc2c(C)nn(C)c2C)cc1Cl` the figure was 2.69%.
The value for `Cc1cccc(NC(=O)C2CCCC2)c1` was 13.7% (active).
With `O=c1[nH]nc(SCc2nnc(-c3cccc(Cl)c3)o2)n1C1CCCCC1` the figure was 1.07%; with `Cn1c2ccccc2c2cc(C(=O)N3CCOCC3)sc21`, 5.13%.
`O=S(=O)(O)c1cccc(N=Nc2c(O)ccc3ccccc23)c1`: the inhibition is 3.89%.
The value for `Cc1ccc([N+](=O)[O-])cc1N=Nc1c(-c2ccc([N+](=O)[O-])cc2)[nH]n(C(N)=S)c1=O` was 0.14%.
The value for `CCCS(=O)(=O)N1CCC(C(=O)NCCCOC(C)C)CC1` was -1.86%.
The value for `O=C(O)c1ccc2c(c1)C(=O)/C(=C\c1ccco1)C2=O` was 17.2% (active); that for `COc1ccccc1C(=O)O/N=C(\N)c1ccccn1` was 6.05%; that for `CCOc1ccccc1NC(=S)N(CCOC)C1CCN(C(C)=O)CC1` was 1.9%.
Consider `CCC(C)NS(=O)(=O)c1ccc(S(=O)(=O)N(CCc2ccc(OC)c(OC)c2)Cc2cccs2)cc1` (centres undefined), for which the inhibition was -1.89%.
Consider `O=C1c2cccnc2C(=O)N1C1CCCCC1`, for which the inhibition was 6.11%.
The value for `CC1CC(C)(C)NC(=S)N1CCCC(=O)NCc1ccccc1` (centres undefined) was -0.79%.
Turning to `O=C(CSc1nc2ccccc2[nH]1)Nc1ccccc1N1CCOCC1`, the inhibition was 2.16%.
With `O=c1c2c([nH]c3ccccc13)CCCCCC2` the figure was 13.9% (active); with `COc1ccc(-c2nc3scc(-c4ccccc4)n3n2)cc1`, 5.16%; with `CCC(C)C1=CC(=Nc2c(C)n(C)n(-c3ccccc3)c2=O)C=C(C(C)CC)C1=O` (centres undefined), -5.03%.
With `COc1ccc(C(=O)OCC(=O)Nc2cc(S(=O)(=O)N3CCOCC3)ccc2N2CCCC2)cc1` the figure was 0.15%.
For `COCCCNC(=O)/C(C#N)=C/c1ccc(F)cc1`, the inhibition is -2.31%.
For the molecule `CC12CCC(C/C1=N\OC(=O)c1ccc(F)cc1)C2(C)C` (centres undefined), the inhibition is 1.74%.
The value for `O=S(=O)(c1ccc(OCC(O)CN2CCN(c3ccc(F)cc3)CC2)cc1)N1CCOCC1` (centres undefined) was 3.7%.
